Source: PubChem BioAssay (NCI)
The panel holds about 83,000 compounds, 20% with a hit somewhere; the sample as a whole holds those more often.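 Interpretation: 100, growth as untreated; towards 0, rising growth inhibition; 0, no net growth; 0 to -100, cell death. Compounds scoring below 10 were considered active.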 Calls of active or inactive are those of the source.

What follows are compounds tested on MDA-MB-468 breast (assay: NCI-60 one-dose screen, 48 h (100 = growth as untreated, 0 = no growth, -100 = all killed)). Settings: 10 µM unless noted.
`Cc1cscc(C)c1=S` was tested, and the growth was 72.3% (inactive). For `Nc1cc(N)c(N=Nc2ccc(S(=O)(=O)O)cc2)cc1N=Nc1ccc(-c2ccc(N=Nc3ccc(O)c(C(=O)O)c3)cc2)cc1`, the growth was 97.6% (inactive). In the case of `CCc1ccccc1-n1c(N)c(C#N)c(-c2ccc(N(C)C)cc2)c(C#N)c1=O`, the growth is reported as 116% (inactive). `CCOC(=O)c1c(C(=O)OCC)c2cc(-c3ccn4c(C(=O)c5ccccc5)c(C(=O)OCC)c(C(=O)OCC)c4c3)ccn2c1C(=O)c1ccccc1` was tested, and the growth was 106% (inactive). In the case of `CN1CCN(Cc2ccc(NC(=O)c3cncc(C#Cc4cnn5ccccc45)c3)cc2C(F)(F)F)CC1`, the growth is reported as -36.1% (active). For `COc1ccc2[nH]c(=O)c(CNc3ccc(Nc4nccc(-c5ccc(Cl)cc5)n4)cc3)cc2c1`, the growth was 88% (inactive). `CCCCCCNc1nc(N2CCOCC2)c2[nH]c(NCCCCCC)nc2n1` was tested, and the growth was -76.7% (active). In the case of `CC(=O)O[C@H]1[C@@H]2OC(=O)C(CSc3ccccc3)[C@@H]2C[C@H]2O[C@]2(C)CC/C=C(\C)CCC[C@@H]1C` (stereo not given in full), the growth is reported as -10% (active). In the case of `COc1cc(Cl)cc(-c2nn(-c3cccc(NC(=O)Nc4cccc(C(F)(F)F)c4)c3)cc2-c2ccncc2)c1`, the growth is reported as 6.89% (active). In the case of `CCCCn1c(=O)[nH]c(N)c([C@@H]2c3c([nH]c(=O)n(CCCC)c3=O)Oc3ccc4ccccc4c32)c1=O`, the growth is reported as 113% (inactive). In the case of `CCCCCCCCC1OC1CCCCCCCC(=O)O` (stereo not given), the growth is reported as 89.9% (inactive). For `COc1cccc(C(=O)NNc2nc(Cl)nc(N3CCN(C(c4ccccc4)c4ccccc4)CC3)n2)c1`, the growth was -17.1% (active). With `O=C1SCN(Cc2ccccc2)CN1Cc1ccccc1` the growth was 24.8% (inactive). For `O=C(CCc1nnc(Cn2ccnc2)o1)c1nc2ccccc2[nH]1`, the growth was 108% (inactive). In the case of `Cn1nccc1Nc1nccc(-c2ccn([C@H](CO)c3ccc(Cl)c(F)c3)c(=O)c2)n1`, the growth is reported as 129% (inactive). In the case of `c1ccc(-c2c(-c3ccccc3)[n+](Cc3ccc4ccccc4c3)cn2Cc2ccc3ccccc3c2)cc1`, the growth is reported as -85% (active). For `CCCCCCCC(=O)SCC/C=C/[C@@H]1CC(=O)NCc2cc(ccn2)C2=N[C@@](C)(CS2)C(=O)N[C@@H](C(C)C)C(=O)O1`, the growth was 12.2% (inactive). With `O=S(=O)(Nc1ccc(F)c(Cl)c1)c1ccc(-c2cnc(C3CC3)o2)cc1` the growth was -23.9% (active). In the case of `CN(C)c1cc(NN=C(c2ccc(O)cc2)c2ccc(O)cc2)c([N+](=O)[O-])cc1[N+](=O)[O-]`, the growth is reported as 102% (inactive). In the case of `COCC[C@H]1CCC/C=C/[C@@H]2C[C@H](O)C[C@H]2[C@H](O)/C=C/C(=O)O1`, the growth is reported as -50.7% (active). With `CN(C)CCCNc1c2ccccc2nc2ccccc12` the growth was 83.4% (inactive). With `COC(=O)[C@H]1CCCN1C[C@@H](O)CN1C(=O)/C(=C\c2cc(OC)c(OC)c(OC)c2)c2ccccc21` the growth was 111% (inactive). In the case of `CCN(CC)c1ccc(/C=C/c2cc(C)c3ccccc3n2)cc1`, the growth is reported as 1.02% (active). `CSc1nc(Nc2cccc(NC(=O)/C(C#N)=C/c3c(Cl)cccc3Cl)c2)c(C#N)c(-c2cccc([N+](=O)[O-])c2)n1` was tested, and the growth was 36.9% (inactive). With `O=C(O)CNS(=O)(=O)c1ccc(OCCOc2ccc(S(=O)(=O)NCC(=O)O)cc2)cc1` the growth was 97.7% (inactive). In the case of `CC(C)=CCc1ccc(O)c(=O)cc1C(C)C`, the growth is reported as -24.2% (active). `COc1cccc(-c2nnc(COc3ccc(-c4nc5ccc(C)cc5[nH]4)cc3OC)o2)c1` was tested, and the growth was 71% (inactive). In the case of `ClC1=C(Cl)C(Cl)=C(Cl)C1=C/C=C/c1ccccc1`, the growth is reported as -50.3% (active). With `COc1ccc2nc(-c3cc(-c4cc(OC)c(OC)c(OC)c4)n[nH]3)[nH]c2c1` the growth was -8.59% (active). With `Nc1cc(-c2c[nH]c3ccc(F)cc23)nc2cc(-c3c[nH]c4ccc(F)cc34)nn12` the growth was 115% (inactive). For `CSc1nc(C)c([N+](=O)[O-])c(N)n1`, the growth was 106% (inactive). `N#CC1=C(NC=O)Oc2c(ccc3ccccc23)C1c1ccccc1` (stereo not given) was tested, and the growth was 12% (inactive). In the case of `O=C(Nc1cccc(Cl)c1)Nc1nccs1`, the growth is reported as -0.235% (active). With `N#Cc1c(-c2ccc(O)cc2)c2c(N)nn(-c3ccccc3)c2[nH]c1=O` the growth was 111% (inactive). In the case of `Nc1nccc2c1ccn2-c1ccc(NC(=O)c2ccc(N3CCOCC3)c(C(F)(F)F)c2)cc1`, the growth is reported as 27.6% (inactive). In the case of `C#CCOc1cccc(Nc2c(Cl)c(CCl)nc3ccc(Oc4ccccc4)cc23)c1`, the growth is reported as 24.7% (inactive). With `CCN(c1ccccc1)S(=O)(=O)c1cc([N+](=O)[O-])ccc1Cl` the growth was -4.6% (active). For `C#Cc1cccc(NC(=O)c2ccccc2NC(=O)C=C)c1`, the growth was 70.9% [8.25 µM] (inactive). In the case of `COc1ccc(-c2nc(SCC(C)C)nc(Nc3ccc(C)cc3)c2C#N)cc1`, the growth is reported as 71.1% (inactive). `Cc1cc(C(=O)NOCCO)c(Nc2ccc(I)cc2F)n(C)c1=O` was tested, and the growth was 114% (inactive).
